Design in all cases: scale not given: direction of the effect not stated beside the values
Assay [1] addresses Protein translocase subunit SecA (Escherichia coli (strain K12)) (UniProt P10408). In words: Assay to Identify E. coli SecA ATPase Inhibitors. It counts as functional. Conditions: 30 µM.
Assay [2] deals with T1, Ubiquitin-activating enzyme e1, putative (Leishmania donovani (strain BPK282A1)) (UniProt E9BSI1).
T1 sequence (whole entry): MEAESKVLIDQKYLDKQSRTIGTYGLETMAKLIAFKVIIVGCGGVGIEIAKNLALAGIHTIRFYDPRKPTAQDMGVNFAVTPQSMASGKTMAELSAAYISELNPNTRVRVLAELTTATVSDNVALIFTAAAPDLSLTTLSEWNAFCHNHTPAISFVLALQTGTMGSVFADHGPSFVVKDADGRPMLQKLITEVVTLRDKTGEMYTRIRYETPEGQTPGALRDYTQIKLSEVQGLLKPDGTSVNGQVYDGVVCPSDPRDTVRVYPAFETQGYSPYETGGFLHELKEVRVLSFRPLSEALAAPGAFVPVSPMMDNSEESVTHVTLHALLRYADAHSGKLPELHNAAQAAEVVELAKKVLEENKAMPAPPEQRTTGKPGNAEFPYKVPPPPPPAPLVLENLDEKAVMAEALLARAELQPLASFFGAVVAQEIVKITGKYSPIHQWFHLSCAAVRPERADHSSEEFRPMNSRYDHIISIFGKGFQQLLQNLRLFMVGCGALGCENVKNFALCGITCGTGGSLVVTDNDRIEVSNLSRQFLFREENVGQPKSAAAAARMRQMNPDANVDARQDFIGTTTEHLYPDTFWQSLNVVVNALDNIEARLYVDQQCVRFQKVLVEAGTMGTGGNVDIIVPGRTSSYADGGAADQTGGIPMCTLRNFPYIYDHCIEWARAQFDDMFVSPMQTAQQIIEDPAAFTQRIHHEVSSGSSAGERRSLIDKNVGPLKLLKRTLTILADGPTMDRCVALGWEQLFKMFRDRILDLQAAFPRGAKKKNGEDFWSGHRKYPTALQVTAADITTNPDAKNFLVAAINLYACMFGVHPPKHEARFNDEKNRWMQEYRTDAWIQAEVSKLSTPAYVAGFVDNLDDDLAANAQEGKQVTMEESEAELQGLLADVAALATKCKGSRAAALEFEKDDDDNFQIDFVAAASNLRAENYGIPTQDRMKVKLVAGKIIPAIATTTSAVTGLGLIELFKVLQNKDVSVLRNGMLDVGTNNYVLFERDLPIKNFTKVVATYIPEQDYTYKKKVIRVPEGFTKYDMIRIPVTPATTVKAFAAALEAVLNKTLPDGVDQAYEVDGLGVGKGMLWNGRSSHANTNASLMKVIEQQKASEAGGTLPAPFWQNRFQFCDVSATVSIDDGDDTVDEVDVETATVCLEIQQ
In words: Leishmania donovani Ubiquitin Activating Enzyme (LdE1). Format: functional. Conditions: 30 µM.

Assay [3] concerns the target Sialic acid-binding Ig-like lectin 9 (Homo sapiens) (UniProt Q9Y336). In words: Hs-Siglec9 ALPHAscreen SOP 20170721. Conditions: 10 µM. (In general: Alpha assays give light when donor and acceptor beads are brought close together.)
A further assay has as its system Trypanosoma cruzi. The assay can be described thus: Trypanosoma cruzi phosphomannomutase and mannose-1-phosphate guanylyltransferase assay. Conditions: 10 µM. Format: functional.
Assay [4] has as its target T2, Arginase-2, mitochondrial (Homo sapiens) (UniProt P78540).
T2 sequence (whole entry): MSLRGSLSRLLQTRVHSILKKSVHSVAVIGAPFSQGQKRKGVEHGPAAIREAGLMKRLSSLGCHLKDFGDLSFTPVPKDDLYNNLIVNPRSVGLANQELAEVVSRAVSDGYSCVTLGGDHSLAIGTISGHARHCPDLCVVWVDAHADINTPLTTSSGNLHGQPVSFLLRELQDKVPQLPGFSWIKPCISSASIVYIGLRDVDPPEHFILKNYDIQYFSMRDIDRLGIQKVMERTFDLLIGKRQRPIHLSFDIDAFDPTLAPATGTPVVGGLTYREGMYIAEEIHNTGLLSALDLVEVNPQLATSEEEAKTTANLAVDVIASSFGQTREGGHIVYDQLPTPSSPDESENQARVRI
In words: in vitro enzyme assay to detect the production of urea directly proportional to the activity of Arginase II. Further: in the data most compounds retested in dose-response had high values. It counts as functional. Conditions: 33.3 µM.

For assay [5], the target named is T3, Proteasome subunit beta (Trypanosoma cruzi) (UniProt O96673).
T3 sequence (whole entry): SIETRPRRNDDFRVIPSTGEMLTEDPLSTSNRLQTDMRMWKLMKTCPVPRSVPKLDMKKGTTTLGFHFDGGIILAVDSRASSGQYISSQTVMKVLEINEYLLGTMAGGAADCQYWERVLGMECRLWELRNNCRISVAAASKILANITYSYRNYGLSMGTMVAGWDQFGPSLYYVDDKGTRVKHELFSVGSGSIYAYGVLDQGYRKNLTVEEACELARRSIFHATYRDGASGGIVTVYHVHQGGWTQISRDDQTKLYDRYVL
In words: Trypanosoma cruzi proteasome chymotrypsin-like activity (TcProtChymo) assay. Further: in the data most compounds retested in dose-response had high values. Conditions: 9.37 µM. It counts as functional.

For another assay, the species on record is Homo sapiens. In words: To identify inhibition of the IFN signalling (Jak-Stat) pathway via expression of an eGFP reporter gene under the control of an IFN-stimulated response element (ISRE) containing MxA promoter. Format: functional. Conditions: 30 µM. In general terms: A reporter such as luciferase makes a cellular process visible.
In assay [6] the target is T4, Tyrosyl-tRNA synthetase, putative (Trypanosoma cruzi (strain CL Brener)) (UniProt Q4DSP6).
T4 sequence (whole entry): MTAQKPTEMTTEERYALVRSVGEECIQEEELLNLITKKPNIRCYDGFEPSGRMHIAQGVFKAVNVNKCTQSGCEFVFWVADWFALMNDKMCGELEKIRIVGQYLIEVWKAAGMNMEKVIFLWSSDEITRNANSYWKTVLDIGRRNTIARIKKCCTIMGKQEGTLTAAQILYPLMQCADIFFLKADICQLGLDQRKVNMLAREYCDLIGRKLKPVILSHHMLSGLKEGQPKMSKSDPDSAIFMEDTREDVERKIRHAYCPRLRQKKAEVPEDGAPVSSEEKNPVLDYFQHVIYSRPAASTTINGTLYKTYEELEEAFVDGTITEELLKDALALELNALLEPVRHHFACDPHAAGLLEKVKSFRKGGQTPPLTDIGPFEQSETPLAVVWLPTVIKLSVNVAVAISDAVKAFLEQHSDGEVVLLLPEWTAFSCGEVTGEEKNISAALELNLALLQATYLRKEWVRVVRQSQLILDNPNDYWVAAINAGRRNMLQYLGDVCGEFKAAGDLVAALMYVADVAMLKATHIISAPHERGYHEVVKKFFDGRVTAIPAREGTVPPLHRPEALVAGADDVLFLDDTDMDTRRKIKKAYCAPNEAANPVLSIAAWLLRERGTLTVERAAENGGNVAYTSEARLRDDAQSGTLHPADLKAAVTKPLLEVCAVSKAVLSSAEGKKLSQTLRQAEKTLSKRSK
In words: Trypanosoma cruzi tyrosyl tRNA synthetase (TcYRS) _High Tyrosine SOP. Further: in the data most compounds retested in dose-response had high values. Format: functional. Conditions: 30 µM.

Assay [7] addresses T4, Tyrosyl-tRNA synthetase, putative (Trypanosoma cruzi (strain CL Brener)). In words: Trypanosoma cruzi tyrosyl tRNA synthetase (TcYRS) SOP. Format: functional. Conditions: 30 µM.
Assay [8] deals with Chromo domain-containing protein 1 (Saccharomyces cerevisiae (strain ATCC 204508 / S288c) (Baker's yeast)) (UniProt P32657). The assay can be described thus: ScCHD-1 Enzyme Inhibition Assay. Further: in the data most compounds retested in dose-response had high values. Format: functional. Conditions: 30 µM.
Sequence of Chromo domain-containing protein 1 (Saccharomyces cerevisiae (strain ATCC 204508 / S288c) (Baker's yeast)) (P32657 whole entry, the tested form may be a part): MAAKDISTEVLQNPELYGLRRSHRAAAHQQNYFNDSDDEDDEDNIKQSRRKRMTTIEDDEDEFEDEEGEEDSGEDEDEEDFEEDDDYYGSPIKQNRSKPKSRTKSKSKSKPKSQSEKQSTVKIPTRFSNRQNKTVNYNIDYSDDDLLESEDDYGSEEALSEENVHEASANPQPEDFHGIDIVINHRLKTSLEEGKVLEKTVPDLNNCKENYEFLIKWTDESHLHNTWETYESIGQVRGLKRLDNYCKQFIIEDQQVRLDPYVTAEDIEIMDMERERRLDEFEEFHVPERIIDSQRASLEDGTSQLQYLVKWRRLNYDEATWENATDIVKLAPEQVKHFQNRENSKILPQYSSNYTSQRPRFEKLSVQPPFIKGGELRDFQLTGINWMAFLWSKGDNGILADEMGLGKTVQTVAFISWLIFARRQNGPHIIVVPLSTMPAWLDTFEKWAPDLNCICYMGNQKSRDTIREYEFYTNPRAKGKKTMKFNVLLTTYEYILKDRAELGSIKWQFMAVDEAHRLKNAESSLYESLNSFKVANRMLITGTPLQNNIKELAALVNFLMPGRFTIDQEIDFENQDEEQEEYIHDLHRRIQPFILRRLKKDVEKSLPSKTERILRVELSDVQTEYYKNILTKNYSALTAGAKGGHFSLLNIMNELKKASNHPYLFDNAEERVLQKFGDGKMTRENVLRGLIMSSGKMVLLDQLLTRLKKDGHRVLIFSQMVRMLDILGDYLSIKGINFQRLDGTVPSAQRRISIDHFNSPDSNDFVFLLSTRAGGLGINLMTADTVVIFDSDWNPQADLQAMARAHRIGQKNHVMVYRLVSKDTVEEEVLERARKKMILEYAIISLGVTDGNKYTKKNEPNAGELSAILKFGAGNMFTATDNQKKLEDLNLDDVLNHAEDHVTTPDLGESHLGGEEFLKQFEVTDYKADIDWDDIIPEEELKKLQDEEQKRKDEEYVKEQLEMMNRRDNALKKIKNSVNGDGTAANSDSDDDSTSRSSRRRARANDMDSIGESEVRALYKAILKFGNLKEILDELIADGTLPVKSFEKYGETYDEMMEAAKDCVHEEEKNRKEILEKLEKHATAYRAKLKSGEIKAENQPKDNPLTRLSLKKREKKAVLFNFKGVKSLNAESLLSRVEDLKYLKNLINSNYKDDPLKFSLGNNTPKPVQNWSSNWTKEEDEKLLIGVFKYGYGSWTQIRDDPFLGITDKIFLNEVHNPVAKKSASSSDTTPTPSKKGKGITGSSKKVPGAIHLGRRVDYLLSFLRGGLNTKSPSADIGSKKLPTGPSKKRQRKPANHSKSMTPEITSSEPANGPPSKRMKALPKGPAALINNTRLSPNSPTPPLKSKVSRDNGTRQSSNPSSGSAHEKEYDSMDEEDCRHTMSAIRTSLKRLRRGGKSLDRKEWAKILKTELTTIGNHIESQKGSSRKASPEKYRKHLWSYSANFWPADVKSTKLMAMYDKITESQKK

Each structure is given as a SMILES string. For some assays here: Entries with a potency or affinity are not part of this list.

Sequence of Protein translocase subunit SecA (Escherichia coli (strain K12)) (P10408 whole entry): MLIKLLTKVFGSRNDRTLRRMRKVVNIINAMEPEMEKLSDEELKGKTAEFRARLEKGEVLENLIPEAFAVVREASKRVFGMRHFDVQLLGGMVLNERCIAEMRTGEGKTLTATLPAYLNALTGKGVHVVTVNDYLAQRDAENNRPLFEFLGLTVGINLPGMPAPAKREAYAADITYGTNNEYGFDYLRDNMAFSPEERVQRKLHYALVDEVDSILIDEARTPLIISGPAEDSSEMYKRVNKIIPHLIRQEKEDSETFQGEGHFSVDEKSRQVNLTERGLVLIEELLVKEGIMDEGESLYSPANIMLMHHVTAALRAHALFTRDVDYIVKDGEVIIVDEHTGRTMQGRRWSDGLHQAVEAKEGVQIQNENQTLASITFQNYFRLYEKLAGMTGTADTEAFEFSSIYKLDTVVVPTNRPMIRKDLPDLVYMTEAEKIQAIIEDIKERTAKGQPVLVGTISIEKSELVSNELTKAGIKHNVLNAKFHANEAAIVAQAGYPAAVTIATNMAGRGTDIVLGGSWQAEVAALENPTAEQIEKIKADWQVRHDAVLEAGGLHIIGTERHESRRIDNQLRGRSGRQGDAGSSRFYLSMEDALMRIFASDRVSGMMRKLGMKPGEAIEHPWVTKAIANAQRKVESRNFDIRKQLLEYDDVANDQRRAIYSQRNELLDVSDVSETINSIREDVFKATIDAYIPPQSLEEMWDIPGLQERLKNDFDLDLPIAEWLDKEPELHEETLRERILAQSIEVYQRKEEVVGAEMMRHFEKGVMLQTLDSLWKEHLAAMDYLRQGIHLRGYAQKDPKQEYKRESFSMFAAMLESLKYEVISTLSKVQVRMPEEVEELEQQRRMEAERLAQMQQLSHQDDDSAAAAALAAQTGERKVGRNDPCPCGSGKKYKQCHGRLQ
Sequence of Sialic acid-binding Ig-like lectin 9 (Homo sapiens) (Q9Y336 whole entry): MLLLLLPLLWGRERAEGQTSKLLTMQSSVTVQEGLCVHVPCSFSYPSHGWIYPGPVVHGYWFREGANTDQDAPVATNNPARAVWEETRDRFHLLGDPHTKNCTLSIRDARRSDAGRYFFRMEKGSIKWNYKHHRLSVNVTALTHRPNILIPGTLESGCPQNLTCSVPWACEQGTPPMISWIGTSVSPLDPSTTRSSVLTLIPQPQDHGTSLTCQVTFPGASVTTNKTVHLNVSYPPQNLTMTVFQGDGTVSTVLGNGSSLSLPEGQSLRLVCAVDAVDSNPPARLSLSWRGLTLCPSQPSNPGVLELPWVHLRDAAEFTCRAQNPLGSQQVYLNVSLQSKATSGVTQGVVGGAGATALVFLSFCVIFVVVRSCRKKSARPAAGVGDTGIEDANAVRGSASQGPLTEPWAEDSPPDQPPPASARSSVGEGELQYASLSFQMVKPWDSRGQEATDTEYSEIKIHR

For `NC(=O)CC1CCN(C(=O)NCc2ccccc2-n2cccn2)CC1`, the Percent Effect in assay [1] is -5.04%; in [2], 21.3%; in assay [3], 5.25%; in the assay on Trypanosoma cruzi, -0.602%; in assay [4], -1.77%; in assay [5] it was 9.41%. The Percent Effect in the assay listed under Homo sapiens is 15%; in assay [6], 7.89%; in assay [7], 15.4%; in assay [8], -10.3%.
On to `CN(Cc1ccc2c(c1)OCCO2)C(=O)Cn1cccnc1=O`, for which the Percent Effect in assay [1] was -4.28%; in assay [2], 10.7%; in [3], -2.28%; with Trypanosoma cruzi it was 3.41%; in [4] it was 1.33%; in assay [5], 16%. For the same molecule, the Percent Effect in the assay listed under Homo sapiens is 6.87%; in [6], 6.84%; in assay [7] it was 12.8%; in [8], -8.2%.
`c1ccc2cc(OCCN3CCn4c(nnc4C4CC4)C3)ccc2c1`: the Percent Effect in assay [1] was -5.63%; in assay [2], -18.7%; in [3] it was -1.64%; with Trypanosoma cruzi, 1.61%; in assay [4], -5.32%; in assay [5], 4.33%. In addition, the Percent Effect is -7.36% in the assay filed under Homo sapiens, 1.58% in assay [6], -10.3% in [7] and -10.9% in [8].
With `COCCN1C(=O)C[C@@H]2[C@H]1CCN2C(=O)COc1ccccc1`, the Percent Effect in [1] was -4.5%; in assay [2], 6.49%; in [3], -2.28%; in the assay with Trypanosoma cruzi it was -3.02%; in assay [4], -4.86%; in assay [5] it was 15.6%. Moreover, the Percent Effect is -17.9% in the assay filed under Homo sapiens, 2.63% in assay [6], 10.3% in [7] and -1.49% in assay [8].
Turning to `CS(=O)(=O)NCC1CCCN(C(=O)c2ccc(Cl)o2)C1` (stereo not given), the Percent Effect in [1] was 1.32%; in assay [2], 7.79%; in [3], -4.36%; with Trypanosoma cruzi, -0.746%; in assay [4], 7.58%; in [5] it was 14.6%. The Percent Effect in the assay listed under Homo sapiens was -11.3%; in [6], 4.9%; in [7] it was 18.8%; in assay [8], -10%.
`CN(C)CC1CN(Cc2ccsc2)Cc2nccn2C1` (stereo not given): the Percent Effect in [1] is -3.4%; in assay [2], 6.49%; in assay [3] it was -4.24%; in the assay on Trypanosoma cruzi, -1.85%; in assay [4], 3.24%; in [5] it was 18.4%. For the same molecule, the Percent Effect in the assay listed under Homo sapiens is -9.26%; in assay [6], 8.95%; in assay [7], 12.8%; in assay [8] it was 6.09%.
Take `CC(C)c1cc(C(=O)NCCN2CCCS2(=O)=O)n[nH]1`: the Percent Effect in [1] was -3.62%; in assay [2] it was 15.4%; in [3], 0.501%; with Trypanosoma cruzi it was 0.469%; in [4], 4.92%; in assay [5], 18%. Also, the Percent Effect in the assay filed under Homo sapiens is -1.8%; in assay [6], -4.31%; in [7], 18.1%; in [8], -2.98%.
Turning to `CCn1nc(C)c(CCNC(=O)C2CCCN(CC(N)=O)C2)c1C` (stereo not given), the Percent Effect was -8.24% in [1]; 8.11% in assay [2]; 27.7% in assay [3]; 9.02% in the assay on Trypanosoma cruzi; 9.44% in assay [4]; 5.14% in assay [5]. Besides, the Percent Effect in the assay listed under Homo sapiens is 12.5%; in [6], 10.1%; in assay [7] it was 17.1%; in assay [8] it was -5.53%.
Take `CN(Cc1nc2c(cnn2C)c(=O)[nH]1)Cc1ccc(F)cc1F`: the Percent Effect in assay [1] is -0.314%; in assay [2], 20.5%; in assay [3], -17.8%; in the assay with Trypanosoma cruzi, 2.72%; in [4] it was -2.05%; in assay [5], 16.8%. For the same molecule, the Percent Effect in the assay listed under Homo sapiens was 3.63%; in [6], 7.18%; in [7], 25.3%; in assay [8] it was -5.98%.
As for `CCCc1cc(C(=O)N2CCCC2c2cccnc2)[nH]n1` (stereo not given), the Percent Effect in [1] is -2.28%; in [2] it was 13.5%; in assay [3] it was 7.33%; with Trypanosoma cruzi it was 2.81%; in assay [4] it was 4.54%; in [5] it was 17.1%. Further, the Percent Effect in the assay listed under Homo sapiens is 10.1%; in assay [6] it was 4.79%; in assay [7] it was 14.6%; in assay [8], -3.7%.
With `COc1ccc(F)cc1CN1CCCC(c2cc(C(N)=O)[nH]n2)C1` (stereo not given), the Percent Effect was -3.96% in assay [1]; 5.33% in assay [2]; 5.92% in assay [3]; 1.81% in the assay with Trypanosoma cruzi; -2.22% in [4]; 1.61% in [5]. The Percent Effect is 8.51% in the assay filed under Homo sapiens, 3.68% in [6], 5.13% in [7] and -9.49% in assay [8].

(Values after ChEMBL document CHEMBL3988442, “University of Dundee, Small-Polar-MMV Screening Library” (2021).)
